Compound activity deposited in PubChem BioAssay by several laboratories.
Hits are enriched below; roughly 1.1% of the tested compounds scored in any of these assays.
IDE cell inh: human IDE inhibitors in live cells, primary screen, fluorescence polarization, HEK cells, FAbetaB substrate; Insulin-degrading enzyme (Homo sapiens), P14735; FAbetaB cleavage; inhibition, % at 5.59 µM; 0.41% of 320,000 active; AID 434962, 2010;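 active means percent inhibition above the average of all tested compounds plus 3 SD, set per screening campaign, cut at about 16% in these data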;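 further: IDE supplied by intact live HEK cells; FP after avidin binding of uncleaved biotin substrate so inhibition keeps polarization high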
HDAC3 inh: HDAC3 deacetylase inhibitors, primary screen, biochemical, fluorescence, cell-free homogeneous. recombinant HDAC3, fluorogenic peptide/trypsin coupled. inhibition, % at 8.3 µM. 0.15% of 320,000 active; in the data active means inhibition above about 26%, passing the limit was not always enough
Target sequence (O15379 whole entry, looked up): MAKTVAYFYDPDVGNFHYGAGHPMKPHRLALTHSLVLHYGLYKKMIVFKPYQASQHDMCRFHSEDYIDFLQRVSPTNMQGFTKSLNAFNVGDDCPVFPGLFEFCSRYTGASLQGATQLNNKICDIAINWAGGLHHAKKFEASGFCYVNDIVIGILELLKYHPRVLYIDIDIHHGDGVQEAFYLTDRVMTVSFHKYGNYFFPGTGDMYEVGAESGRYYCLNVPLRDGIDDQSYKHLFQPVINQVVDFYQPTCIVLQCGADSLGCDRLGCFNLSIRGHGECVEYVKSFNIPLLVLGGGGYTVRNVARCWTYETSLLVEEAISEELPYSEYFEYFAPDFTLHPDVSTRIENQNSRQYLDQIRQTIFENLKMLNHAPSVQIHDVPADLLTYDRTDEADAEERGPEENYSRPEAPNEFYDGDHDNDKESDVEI
LANA-H2A inh: blockers of LANA interaction with H2A/H2B – biochemical, FP readout, HTS, primary screen; cell-free LANA-H2A/H2B peptide, fluorescence polarization; inhibition, % (no concentration beside the values); Protein LANA1 (Human herpesvirus 8 type P (isolate GK18)), Q9QR71; 0.6% of 320,000 active; in the data active means inhibition mostly above about 10%, no sharp cut-off; inactive means mostly below about 6.7%
IDE cell activ: human IDE activators in live cells, primary screen, fluorescence polarization, HEK cells, FAbeta-B substrate | FAbeta-B cleavage; 0% vehicle, 100% cell-free pure enzyme wells | activation, % at 5.96 µM | 0.073% of 340,000 active;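 active means activation above the mean of all tested compounds plus 3 SD, set per screening campaign, cut at about 17% in these data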
IDE cell inh cf: human IDE inhibitors in live cells, confirmation, fluorescence polarization, HEK cells, FAbetaB substrate. shares compounds with IDE cell inh. FAbetaB cleavage. inhibition, % at 5.59 µM. 51% of 1,200 active. AID 435028, 2010;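 active means mean inhibition across triplicate wells above the cutoff set by the earlier primary insulin-degrading enzyme screen, cut at about 16% in these data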
HEK293 tox: cytotoxicity in HEK cells, cytotoxicity control for IDE inhibitor project, cell-based, luminescence | shares compounds with IDE cell inh | HEK293 cytotoxicity, ATP luminescence | inhibition, % at 5.59 µM | 28% of 1,200 active; in the data active means inhibition above about 22%
Each line names hits and unclear results; the compound was inactive in the other large screens (follow-up assays come after a bar, where shown).

Cc1ccc(-c2cc(C(=O)Nc3ccc(S(=O)(=O)Nc4ncccn4)cc3)[nH]n2)c(O)c1C	IDE cell inh 31.3 | IDE cell inh cf 20.3 | HEK293 tox inactive
COc1cc(/C=C2/CC/C(=C/c3ccc(O)c(OC)c3)C2=O)ccc1O	IDE cell inh 24 | IDE cell inh cf 36 | HEK293 tox 32
CN1C(=O)c2cccc3c(Br)ccc(c23)C1=O	none (no result: IDE cell activ)
CCNC(=O)CSC1=N/C(=C\c2ccc(O)c(OCC)c2)C(=O)N1c1ccc(OC(F)F)cc1	IDE cell inh 70 | IDE cell inh cf 148 | HEK293 tox inactive
C[C@H](CO)N1C[C@H](C)[C@@H](CN(C)Cc2ccncc2)Oc2ccc(NC(=O)Cn3cnnn3)cc2C1=O	none
CCOc1cc(C2C3=C(CC(C)(C)CC3=O)Nc3n[nH]c(C)c32)ccc1O (stereo not drawn)	none
C=CCn1c(SCc2cc(C(C)=O)ccc2OCC)nc2ccccc2c1=O	none
Cc1cc(OCC(O)CNC(C)c2ccccc2)ccc1C(C)C (stereo not drawn)	HDAC3 inh inconclusive
CCCN1C(=O)/C(=C/C=C2\N(CC)c3ccccc3C2(C)C)SC1=S	IDE cell inh 16.1 | IDE cell inh cf 114.3 | HEK293 tox inactive
COc1ccc(NC(=S)Nc2cnc3ccccc3c2)c(OC)c1	none
Cc1ccc(N=Cc2sc(O)c3ccccc23)cc1	IDE cell inh 36 | IDE cell inh cf 57 | HEK293 tox inactive
COc1cc(/C=C2/SC(=NCc3ccccc3)N(Cc3ccccc3)C2=O)ccc1O	IDE cell inh 37.5 | IDE cell inh cf 56.8 | HEK293 tox inactive
O=C(NCC(=O)N1CC=C(c2ccccc2)CC1)c1ccc(OC(F)F)cc1	IDE cell inh 18 | IDE cell inh cf inactive | HEK293 tox 55
COc1cc(NC(=O)Cc2c(C(=O)O)n(C)c3ccccc23)cc(OC)c1OC	HDAC3 inh inconclusive
C[C@H](CO)N1C[C@H](C)[C@@H](CN(C)S(=O)(=O)c2ccc(F)cc2)Oc2c(NC(=O)Nc3ccc(C(F)(F)F)cc3)cccc2C1=O	none
Cc1ccc(C2=CC(c3ccc(N(C)C)cc3)n3nnnc3N2)cc1 (stereo not drawn)	IDE cell inh 41.0 | IDE cell inh cf 42.2 | HEK293 tox inactive
O=C(O)C(c1ccccc1)N1C(=O)/C(=C\c2ccc(O)c(O)c2)SC1=S (stereo not drawn)	IDE cell inh 67 | IDE cell inh cf 84 | HEK293 tox inactive
Cc1ccc(OCCSc2nnc(-c3ccncc3)n2C)cc1	IDE cell inh 36 | IDE cell inh cf inactive | HEK293 tox inactive
N#C/C(=C/c1ccncc1)c1nc2ccccc2s1	IDE cell inh 44 | IDE cell inh cf inactive | HEK293 tox inactive
CNC[C@H]1Oc2ccc(NC(=O)Nc3ccccc3)cc2CC(=O)N([C@H](C)CO)C[C@H]1C	none
CN1C(=O)c2cccc3c(Cl)ccc(c23)C1=O	none
NC(=O)c1ccc(-c2ccc(Br)cc2)o1	none
COc1ccccc1N(C)S(=O)(=O)c1ccc(C(=O)NCC(c2ccco2)N2CCCCC2)cc1 (stereo not drawn)	none (no result: IDE cell inh, HDAC3 inh, LANA-H2A inh)
CSC(=NC#N)N1CCN(C(=NC#N)SC)CC1	none
COc1ccccc1N1CCN(C(=O)CCc2nnc3ccc(N4CCCC4)nn23)CC1	none
O=C1/C(=C/c2ccc(N3CCCC3)cc2)NC(=S)N1C1CC1	IDE cell inh 89.6 | IDE cell inh cf 119.9 | HEK293 tox 26.9
O=c1c2ccccc2nc(-c2ccccc2)n1CCN1CCOCC1	none
Cc1cccc(CNC(=O)c2cc(S(=O)(=O)N3CCOCC3)cn2C)c1	none
O=C1CN(C(=O)COC(=O)CCc2ccccc2O)c2ccccc2N1	none
CN1CCN(C(=O)CN(c2cc(C(F)(F)F)ccc2Cl)S(C)(=O)=O)CC1	none
O=C(C1=NN(c2ccccc2)C2C(=O)N(c3ccccc3Cl)C(=O)C12)c1ccccc1 (stereo not drawn)	IDE cell inh 24.0 | IDE cell inh cf 28.9 | HEK293 tox inactive
CCn1ncc(C2=NOC(C(=O)Nc3cccc(O)c3)C2)c1C (stereo not drawn)	none
CCCCn1c(SCC(=O)N2CCN(c3ccccc3)CC2)nc2ccsc2c1=O	IDE cell inh 21 | IDE cell inh cf inactive | HEK293 tox inactive
CCN(CC)C(=O)Cn1cc(C(=O)C(=O)N2CCN(c3ccc(OC)cc3)CC2)c2ccccc21	none
CCOCCCNC(=S)N1CCCN(c2nc3cc(C)c(C)cc3cc2C#N)CC1	IDE cell inh 21.0 | IDE cell inh cf inactive | HEK293 tox inactive
Cc1oc2cc3oc(=O)c(CCC(=O)N4C[C@H]5C[C@@H](C4)c4cccc(=O)n4C5)c(C)c3cc2c1C	IDE cell inh 18.0 | IDE cell inh cf inactive | HEK293 tox inactive
CCOc1cc(/C=C2\SC(=S)N(C(C(=O)O)c3ccccc3)C2=O)ccc1O (stereo not drawn)	IDE cell inh 68 | IDE cell inh cf 140 | HEK293 tox inactive
Cc1ccc[n+](CC(=O)c2ccc(-c3ccccc3)cc2)c1	IDE cell inh 22 | IDE cell inh cf inactive | HEK293 tox inactive
C=CCN1C(=O)/C(=C\C=C2\N(C)c3ccccc3C2(C)C)SC1=S	none
Cc1cc(/C=C2\SC(=S)N(C)C2=O)c(C)n1-c1ccccc1O	IDE cell inh 27 | IDE cell inh cf 29 | HEK293 tox 47
CC(C)OCCCNc1ncnc2c1cnn2-c1ccccc1	none
CCOc1cc(/C=C2/SC(=S)N(CC3CCCO3)C2=O)ccc1O (stereo not drawn)	IDE cell inh 35 | IDE cell inh cf 123 | HEK293 tox 24
COc1cccc(NC(=O)CCC2CCN(C(=O)c3scnc3C)CC2)c1	none
Cc1ccc(-n2c(SCc3nc4ccccc4[nH]3)nnc2-c2ccncc2)cc1	none
Cc1ccnc(SCC(=O)Nc2c(C)n(C)n(-c3ccccc3)c2=O)n1	none
COc1ccc2ccccc2c1/C=N/NC(=O)c1ccc(C)nc1	none
O=c1[nH]c2ccccc2c(O)c1O	IDE cell inh 62 | IDE cell inh cf 65 | HEK293 tox inactive
COc1cc(/C=C2/SC(=S)N(Cc3ccccc3)C2=O)ccc1O	IDE cell inh 115.4 | IDE cell inh cf 138.7 | HEK293 tox inactive
Cc1cccc(N2CCN(C(=O)CCCn3c(=O)c4cccn4c4cccnc43)CC2)c1C	IDE cell inh 25 | IDE cell inh cf inactive | HEK293 tox 23
CC(OC(=O)C1CCN(c2ccc(C(F)(F)F)cn2)CC1)C(=O)c1ccccc1 (stereo not drawn)	none
